Reference: the supplement of paper PMC6555819

Tests used:
Test in all cases: PBM binding z-score (relative to random genomic background probes); higher = stronger binding; sequences stand for … in GC…GCGATTGACAGCGTAGAATGAAGG
[1] = test system: PPARg:RXRa DBDmut IVT, anti-RXR (DBD mutation: RXRa K156A/R161A, NR concentration 270 nM, RXRa partner concentration 90 nM)
Method in brief: (§1)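 Binding buffer was PBS pH 7.4 with 2% milk, 0.02% Triton X-100, 1 mM DTT, 0.2 mg/mL BSA and 0.4 mg/ml salmon testes DNA. In it, ligand-free nuclear receptor dimers were incubated 1 h on custom Agilent 4×180K protein-binding microarrays carrying double-stranded probes. Antibodies against each partner (one per run) detected binding, and z-scores were calculated against random background probes after regression normalization of scanned fluorescence.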

[2] = test system: PPARg:RXRa IVT, anti-PPARg (NR concentration 270 nM, RXRa partner concentration 90 nM)
Method in brief: as §1

[3] = test system: PPARg DBDmut:RXRa IVT, anti-PPARg (DBD mutation: PPARg1 K132A/R137A, NR concentration 270 nM, RXRa partner concentration 90 nM)
Method in brief: as §1

[4] = test system: PPARg DBDmut IVT, anti-PPARg (DBD mutation: PPARg1 K132A/R137A, NR concentration 270 nM)
Method in brief: as §1

[5] = test system: PPARg homodimer (NR concentration 180 nM)
Method in brief: as §1

[6] = test system: PXR:RXRa (NR concentration 270 nM, RXRa partner concentration 90 nM)
Method in brief: as §1

[7] = test system: PXR homodimer (NR concentration 270 nM)
Method in brief: as §1

[8] = test system: RARa:RXR (NR concentration 270 nM, RXRa partner concentration 90 nM)
Method in brief: as §1

[9] = test system: RARa homodimer (NR concentration 270 nM)
Method in brief: as §1

[10] = test system: RARb:RXRa (NR concentration 270 nM, RXRa partner concentration 90 nM)
Method in brief: as §1

Sequence | PBM binding z-score [1] | PBM binding z-score [2] | PBM binding z-score [3] | PBM binding z-score [4] | PBM binding z-score [5] | PBM binding z-score [6] | PBM binding z-score [7] | PBM binding z-score [8] | PBM binding z-score [9] | PBM binding z-score [10]
CAGCCTAGGTCAGGGCCAGTAAAGGAGGAACGTT | 1.26 | 1.51 | -1.63 | -1.14 | 0.652 | 0.328 | -0.795 | 1.08 | 0.335 | 3.49
CATAGCAGGCCAATCTGGGTCACTCAAGGCTTGA | 4.39 | 5.66 | -0.292 | -0.125 | 0.261 | 1.03 | -0.436 | 1.25 | -0.301 | 1.65
ATCTCTAGGCAACAAGTTCAGTGAAAGAGAGGAC | 0.952 | 0.456 | 0.856 | 0.154 | 0.297 | 0.875 | 1.52 | 0.335 | 0.376 | 1.32
GCAAGTTGGTCAGTAAAAGGTCACACACCGGTCG | 1.27 | 2.7 | 0.611 | 0.159 | 4.55 | 5.2 | 1.01 | 5.84 | 1.75 | 4.17
CCTACCAGGCCAATCTGGGTCACTCAAGGCTTGA | 3.85 | 5.15 | -0.114 | -1.08 | 1.37 | 1.39 | 0.0886 | 1.66 | 0.203 | 1.71
TCTCGGAGGACACGAAGGCCAGAGCTTTCCAGAG | 1.5 | 0.0169 | -0.633 | -1.61 | -0.704 | -0.278 | -0.919 | -0.235 | -1.31 | 1.82
CGGACTAGGTCAGAACAGGACAGTGAAGGATGAT | 6.67 | 6.53 | 3.25 | 1.13 | 1.57 | 0.748 | 0.281 | 0.846 | 0.0596 | 2.68
ATCTATAGGTAAAGTTCAGTGAAAGATCGATAGA | 1.31 | 1.74 | 1.49 | 1.19 | 1.41 | 1.99 | 1.33 | 1.21 | 1.04 | 2.62
TTCCCAAGGTGAAAGGTCGTTGATGCACGCCTTG | 1.67 | 4.56 | 0.3 | -0.0355 | 1.79 | 4.12 | 0.342 | 5.56 | -0.11 | 3.13
CGTCCAAGGTCAGAGATGTCAGTGAATGCCGAGT | 2.09 | 2.19 | -0.242 | -0.744 | 0.984 | 2.43 | 1 | 2.65 | 0.429 | 4.54
TCTTGTAGATCAAAGGTTAATAAAGCCGAAGCCT | 2.46 | 3.56 | 0.977 | 1.2 | 1.25 | 1.62 | 0.19 | 2.43 | 1.02 | 1.64
GCGACTGCGGCATCAGCAGGTTACCATAACTTAA | -0.255 | -0.657 | -1.23 | -0.596 | -0.378 | -0.379 | -0.376 | -0.0824 | -0.219 | -0.277
CCTAGCAGGCCAATCTGAGTCACTCAAGGCTTGA | 1.42 | 0.0725 | -1.14 | -1.49 | 0.0523 | -0.832 | -0.519 | -0.853 | -0.569 | -0.0528
TCTTGTAGATCAATAGAGGTTAAGAATGTGCGCT | 2 | 1.37 | 0.489 | 0.485 | 0.502 | 1.65 | 0.282 | 1.86 | 0.562 | 0.764
CGTCCAAGGTCAGAGAGGTAAGTGAATGCCGAGT | 2.46 | 2.1 | -0.583 | -0.788 | 1.67 | 2.89 | 1.46 | 3.24 | 0.288 | 4.67
TCTGGGAGGACACGAAGGTCAGAGCTTTCCAGAG | 1.04 | 0.947 | -0.643 | -0.716 | 1.05 | 1.99 | 0.818 | 2.19 | 0.238 | 3.28
ATACCAAGGTGATCATGAGGTCGTTGATACTAAC | 0.474 | 1.5 | 0.599 | 0.991 | 0.68 | 3.42 | 1.96 | 2.22 | 0.136 | 1.49
TCGAGTAGGTTAGGGGCATTGAGAATGGCGTCGA | 1.85 | 1.45 | -1.19 | -0.696 | 1.3 | 0.449 | 0.233 | 0.211 | -0.562 | 1.03
TTACCATGGTGAGCTGAGGTCGTTGATCCAACTC | -0.23 | 0.397 | -0.517 | -0.449 | -0.916 | 1.87 | -0.0892 | 1.14 | -0.905 | 0.272

Sequence | PBM binding z-score [1] | PBM binding z-score [2] | PBM binding z-score [3] | PBM binding z-score [4] | PBM binding z-score [5] | PBM binding z-score [6] | PBM binding z-score [7] | PBM binding z-score [8] | PBM binding z-score [9] | PBM binding z-score [10]
CGAACTAGCTCAGAACAGGACAGTGAAGGATGAT | -0.0249 | -0.714 | -0.195 | 0.0741 | -0.71 | -0.669 | 0.0442 | -0.393 | 0.354 | -0.236
TCTTGTATATCAGCAGGTTAAGAAAGCTGGCCAA | 2.07 | 0.6 | 0.115 | 0.41 | 0.718 | 0.584 | 0.0851 | 0.998 | 0.982 | 0.687
CGTCCAAGGTCAAGGTCAGCGAAAGAGACTCGAA | 3.83 | 4.71 | 0.201 | -0.753 | 3.43 | 4.67 | 0.58 | 4.95 | 0.668 | 5.52
TCGAGTAGGTTACCAATGGGGCGTTCAGCTTTCT | 3.2 | 2.46 | -0.504 | -0.846 | 0.122 | -0.176 | -0.801 | 0.167 | -0.443 | 0.773
TGCATGAGGTTATAAGATCAGGGAACGTTGCAAA | -0.354 | 0.643 | 0.656 | 0.178 | 0.466 | 0.667 | -0.0693 | 1.48 | 0.252 | 1.4
TCTATTAGTTGATTAGGGCAACCAAAACAGCGGA | 2 | 1.72 | 1.55 | 1.68 | 0.9 | 0.429 | 0.323 | 0.556 | 1.11 | 0.905
ATCTCTAAGTAAGACTCAGTTCAGTGAAGAACGC | 0.103 | 0.218 | 0.885 | 1.04 | 0.659 | 0.518 | 1.83 | 0.541 | 1.22 | 0.15
TCGAGTAGGTTACCAATGAGGCATTCAGCTTTCT | 3.32 | 2.35 | 0.0818 | -0.605 | -0.815 | -0.0047 | -0.892 | 0.302 | -1.06 | 0.723
CCTAGCAGGCCAATCTGCGTCACTCAAGGCTTGA | 1.32 | -0.303 | -1.31 | -0.968 | -0.505 | -0.683 | -0.513 | -0.426 | -0.164 | 0.0378
CCGACTGGGGCAAGGTTATCATAACGCACAGCCA | 3.18 | 3.27 | -0.411 | -0.512 | 0.593 | 0.253 | -0.27 | 0.986 | -0.0927 | 1.5
GCATATAGGTAATACAGGGTGAAAGTCCGATTGT | 4.15 | 3.22 | 1.15 | 0.404 | 1.08 | 0.411 | 0.164 | 1.35 | 0.52 | 0.281
ATCTCTAGGTAAAGGTAGTTCAGTGAATGCAAAT | 2.73 | 2.3 | 0.954 | 1.19 | 1.25 | 1.15 | 0.822 | 0.523 | 1.7 | 0.628
TAGCCTAGGTCATGAGGGCCAGTATAGTGTCGGC | 2.17 | 3.05 | 0.44 | -0.29 | 0.909 | 1.6 | -0.521 | 2.56 | -0.556 | 3.8
CCTACTGGGCCATCTGGTCATTGATATCAACGTT | 3.95 | 4.15 | 0.821 | 0.613 | 0.5 | -0.397 | -0.43 | -0.692 | 0.0969 | 0.606
AGAACGAGGGCACGCTGAGTTGAAAGCAGAGTAG | 3.49 | 3.67 | 0.808 | 0.246 | 0.111 | 1.36 | -0.00968 | 1.1 | -0.124 | 2.51
CCTTACGGGTCACTAACAGGTTATAGCATTTGGA | 2.88 | 3.68 | 1.26 | 0.395 | 2.62 | 3.28 | 0.184 | 4.08 | 1.72 | 3.92
AGAATGAGGTTACCAAAGATCAGGGAGACGCTTG | 3.87 | 3.22 | 1.19 | 0.476 | 0.567 | 1.53 | 0.0174 | 1.99 | 0.112 | 2.15
CGTTCAAGGTCAATGCTAGGTCAGTGAAAGCATT | 4.31 | 4.8 | 0.872 | 0.0991 | 7.93 | 5.3 | 1.78 | 6.62 | 2.61 | 5.22
TCTTGTAGATCACGCAGGTTAAGAAAGCCTGAGT | 2.2 | 1.64 | 0.55 | 0.645 | 0.083 | 0.585 | 0.000906 | 0.685 | 0.00384 | 0.386
